The values that follow come from the supplement of paper PMC8866396.

± gives the standard deviation of the averaged measurements.

One assay has as its system IL-6-GFP PC-9GR. The experiment in a line: cell viability (CCK-8 OD) relative to DMSO control (fraction of control); higher = more viable cells. The conditions noted are these: compound concentration: 10 uM; treatment time: 48 h. Put shortly: (§1)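 Compounds from a purchased library of 510 were each tested at a final 10 μM for 48 h on PC-9 and PC-9GR lung cancer cells plated at 3000 cells/well in 96-well plates. These cells overexpressed IL-6-GFP from a lentiviral construct. Viability came from CCK-8 absorbance, given as the optical density of each well over that of the vehicle control well, across independent replicates numbering two.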

The subject of another assay is IL-6-GFP PC-9. The assay is described as above. The following applies: compound concentration: 10 uM; treatment time: 48 h. The essentials:
as §1

For the compound `Nc1nc(F)nc2c1ncn2C1OC(CO)C(O)C1O` (stereo not drawn) [Fludarabine], the cell viability in the assay on IL-6-GFP PC-9GR is 0.214 ± 0.12; in the assay with IL-6-GFP PC-9 it was 0.232 ± 0.026.
The like results for `Nc1n[n+]([O-])c2ccccc2[n+]1[O-]` [Tirapazamine] were, in that order, 1.09 ± 0.25 and 0.676 ± 0.12.
Taken in the same sequence, the figures for `NC(CC(=O)N1CCn2c(nnc2C(F)(F)F)C1)Cc1cc(F)c(F)cc1F.O.O=P(O)(O)O` (stereo not drawn) [Sitagliptin phosphate monohydrate] were 0.836 ± 0.12 and 0.812 ± 0.47.
In the case of `CC1=C(/C=C/C(C)=C/C=C/C(C)=C/C(=O)Nc2ccc(O)cc2)C(C)(C)CCC1` [Fenretinide], the cell viability in the assay with IL-6-GFP PC-9GR worked out at 0.47 ± 0.12; with IL-6-GFP PC-9, 0.449 ± 0.14.
Taken in the same sequence, the figures for `CC1=C(CC(=O)O)c2cc(F)ccc2/C1=C\c1ccc(S(C)=O)cc1` (stereo not drawn) [Sulindac] were 1.12 ± 0.075 and 0.821 ± 0.32.
`Cn1c(=O)cc(N2CCCC(N)C2)n(Cc2cc(F)ccc2C#N)c1=O.O=C(O)CCC(=O)O` (stereo not drawn) [Trelagliptin succinate]: the cell viability worked out at 0.825 ± 0.15 in the assay with IL-6-GFP PC-9GR and 1.07 ± 0.15 in the assay on IL-6-GFP PC-9.
The like results for `CC(C)(O)c1ccccc1CCC(SCC1(CC(=O)O)CC1)c1cccc(/C=C/c2ccc3ccc(Cl)cc3n2)c1` (stereo not drawn) [Montelukast] were, in that order, 1.11 ± 0.26 and 0.934 ± 0.32.
Taken in the same sequence, the figures for `CC#CC(=O)N1CCCC1c1nc(-c2ccc(C(=O)Nc3ccccn3)cc2)c2c(N)nccn12` (stereo not drawn) [Acalabrutinib (ACP-196)] were 1.04 ± 0.36 and 0.78 ± 0.084.
The like results for `CCCCNC(=O)NS(=O)(=O)c1ccc(C)cc1` [Tolbutamide] were, in that order, 1.13 ± 0.081 and 1.2 ± 0.16.
As to `Cc1ccc(=O)n(-c2ccccc2)c1` [Pirfenidone], the values for the cell viability in the assay on IL-6-GFP PC-9GR and in the assay with IL-6-GFP PC-9 were 1.24 ± 0.21 and 1.07 ± 0.31, respectively.
Taken in the same sequence, the figures for `CC(=O)c1c(C)c2cnc(Nc3ccc(N4CCNCC4)cn3)nc2n(C2CCCC2)c1=O.O=S(=O)(O)CCO` were 0.918 ± 0.1 and 0.811 ± 0.26.
Taken in the same sequence, the figures for `O=C(O)COC(=O)Cc1ccccc1Nc1c(Cl)cccc1Cl` [Aceclofenac] were 1.29 ± 0.4 and 1.1 ± 0.052.
Taken in the same sequence, the figures for `O=C(O)c1ccccc1OP(=O)(O)O` [Fosfosal] were 0.943 ± 0.088 and 1.01 ± 0.21.
As for `COc1c2occc2cc2ccc(=O)oc12` [Methoxsalen], the cell viability in the assay with IL-6-GFP PC-9GR was 0.933 ± 0.062; in the assay on IL-6-GFP PC-9, 0.839 ± 0.23.
`Cc1nc(Nc2ncc(C(=O)Nc3c(C)cccc3Cl)s2)cc(N2CCN(CCO)CC2)n1` [Dasatinib]: the values for the cell viability in the assay with IL-6-GFP PC-9GR and with IL-6-GFP PC-9 were 0.953 ± 0.026 and 0.206 ± 0.2, respectively.
The like results for `COc1ccnc(CS(=O)c2nc3ccc(-n4cccc4)cc3[nH]2)c1C` (stereo not drawn) [Ilaprazole] were, in that order, 1.17 ± 0.38 and 1.29 ± 0.23.
Taken in the same sequence, the figures for `CC(Nc1ncnc2[nH]cnc12)c1cc2cccc(Cl)c2c(=O)n1-c1ccccc1` (stereo not drawn) [Duvelisib (IPI-145, INK1197)] were 1.42 ± 0.39 and 1.1 ± 0.12.
With `Cc1cc(C(C)(C)C)cc(C)c1CC1=NCCN1` [Xylometazoline], the cell viability came out at 0.674 ± 0.26 in the assay on IL-6-GFP PC-9GR and 1.08 ± 0.14 in the assay with IL-6-GFP PC-9.
Regarding `CC(C)=CCC/C(C)=C/CC/C(C)=C/CCC(=O)OC/C=C(\C)CCC=C(C)C` [Gefarnate], the cell viability in the assay with IL-6-GFP PC-9GR is 0.851 ± 0.023; in the assay on IL-6-GFP PC-9 it was 1.06 ± 0.17.
The like results for `COc1nc2ccc(Br)cc2cc1C(c1ccccc1)C(O)(CCN(C)C)c1cccc2ccccc12` (stereo not drawn) [Bedaquiline] were, in that order, 0.849 ± 0.0096 and 0.85 ± 0.17.
Taken in the same sequence, the figures for `CN1CCC(=C2c3ccccc3CCn3c(C=O)cnc32)CC1` [Alcaftadine] were 0.751 ± 0.18 and 1.07 ± 0.21.
The like results for `Cc1nc(Nc2ncc(C(=O)Nc3c(C)cccc3Cl)s2)cc(N2CCN(CCO)CC2)n1.O` [Dasatinib Monohydrate] were, in that order, 0.687 ± 0.054 and 0.488 ± 0.059.
In the case of `Cl.N=C1CCCN1Cc1[nH]c(=O)[nH]c(=O)c1Cl` [Tipiracil hydrochloride], the cell viability with IL-6-GFP PC-9GR turned out to be 1.14 ± 0.35; in the assay with IL-6-GFP PC-9, 1.25 ± 0.059.
`Cc1cccn2c(=O)c(-c3nnn[n-]3)cnc12.[K+]` [Pemirolast potassium]: the cell viability was 1.24 ± 0.25 in the assay with IL-6-GFP PC-9GR and 1.23 ± 0.31 in the assay on IL-6-GFP PC-9.
The like results for `O=C1Nc2ccccc2/C1=C1\Nc2ccccc2C1=O` [Indirubin] were, in that order, 1.28 ± 0.29 and 0.916 ± 0.059.
For `Nc1nc(Cl)nc2c1ncn2C1OC(CO)C(O)C1F` (stereo not drawn) [Clofarabine], the cell viability came to 0.5 ± 0.013 with IL-6-GFP PC-9GR and 0.337 ± 0.13 in the assay on IL-6-GFP PC-9.
For the compound `CN1C(C(=O)Nc2ccccn2)=C(O)c2sccc2S1(=O)=O` [Tenoxicam], the cell viability was 1.16 ± 0.15 in the assay with IL-6-GFP PC-9GR and 1.21 ± 0.1 in the assay on IL-6-GFP PC-9.
As to `CCC1=CC2CN(C1)Cc1c([nH]c3ccccc13)C(C(=O)OC)(c1cc3c(cc1OC)N(C)C1C(O)(C(=O)OC)C(OC(C)=O)C4(CC)C=CCN5CCC31C54)C2.O=C(O)C(O)C(O)C(=O)O.O=C(O)C(O)C(O)C(=O)O` (stereo not drawn) [Vinorelbine Tartrate], the cell viability in the assay with IL-6-GFP PC-9GR was 0.559 ± 0.13; with IL-6-GFP PC-9, 0.566 ± 0.081.
Taken in the same sequence, the figures for `O=c1oc2cc(O)ccc2s1` [Tioxolone] were 1.06 ± 0.041 and 1.121 ± 0.0078.
